The full ranking holds about 16,000 sequences; the median of “e-score” is about -0.044, and the highest 2% start at about 0.38. The list comes from a sample in which the highest values are over-represented; it also holds similar and randomly drawn sequences.

For this assay, the target named is T1, GST-NbGlk1(82-244) (Nicotiana benthamiana).
T1 chain: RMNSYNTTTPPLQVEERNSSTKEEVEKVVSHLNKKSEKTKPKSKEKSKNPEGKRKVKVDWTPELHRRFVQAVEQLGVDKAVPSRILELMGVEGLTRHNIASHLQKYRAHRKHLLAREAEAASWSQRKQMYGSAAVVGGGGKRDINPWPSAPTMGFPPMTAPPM
The assay can be described thus: protein-binding microarray; NbGlk1 is a Golden2-like transcription factor of Nicotiana benthamiana; high values mean tight binding. The conditions noted are these: protein: recombinant; tags: GST (pTH6838); dsDNA, one strand shown.
As to AATGGATA, the binding signal came to 0.3 ± 0.0974 E-score.
On to CAATCTAC, for which the binding signal turned out to be 0.341 ± 0.0196 E-score.
Turning to ATTGCGTG, the binding signal came to 0.388 ± 0.00526 E-score.
As for ACAAATCA, the binding signal came out at 0.262 ± 0.0406 E-score.
Consider ATTTGCCA, for which the binding signal came out at 0.358 ± 0.051 E-score.
Take ACATATCG: the binding signal stood at 0.226 ± 0.0607 E-score.
Regarding ACAGATTA, the binding signal was 0.362 ± 0.0124 E-score.
For ATCCGGGG, the binding signal stood at 0.279 ± 0.0126 E-score.
Regarding AATTTCCG, the binding signal was found to be 0.257 ± 0.00588 E-score.
As to AGAAATAT, the binding signal was 0.3621 ± 0.00196 E-score.
For AGTATCTG, the binding signal stood at 0.339 ± 0.041 E-score.
Take CACAATCG: the binding signal is 0.268 ± 0.00572 E-score.
For CAATCCCA the value was 0.279 ± 0.00457 E-score.
Turning to AATCTGGT, the binding signal came out at 0.443 ± 0.0103 E-score.
Consider AATCCCCT, for which the binding signal was determined as 0.2621 ± 0.00234 E-score.
Under AGCGGATA stands 0.27 ± 0.022 E-score; under AATCCGAT, 0.432 ± 0.00878 E-score; under CAATCTCC, 0.349 ± 0.0541 E-score.
For the sequence ATATTCCC, the binding signal amounted to 0.393 ± 0.0225 E-score.
AATCCTTG: the binding signal came to 0.336 ± 0.0164 E-score.
Consider CAATCTGA, for which the binding signal is 0.375 ± 0.0502 E-score.
With AGATTACT, the binding signal is 0.429 E-score.
Regarding AGATATCA, the binding signal amounted to 0.434 ± 0.0219 E-score.
In the case of AATTTAGA, the binding signal came to 0.251 ± 0.0537 E-score.
Regarding ATTCGGTA, the binding signal is 0.241 ± 0.0544 E-score.
As for CAATCTGC, the binding signal amounted to 0.305 ± 0.0551 E-score.
As to AGGGATTC, the binding signal was 0.359 ± 0.0107 E-score.
Take AATCAGCG: the binding signal turned out to be 0.312 ± 0.0496 E-score.
As for AATCGACT, the binding signal was 0.263 ± 0.0439 E-score.
Turning to AATAATCT, the binding signal is 0.276 ± 0.0304 E-score.
For ATATCGCA, the binding signal worked out at 0.355 ± 0.0163 E-score.
Under CAATCCTG stands 0.3281 ± 0.00274 E-score.
With AAATTACG, the binding signal was determined as 0.317 ± 0.00783 E-score.
With AAGGGAAT, the binding signal worked out at 0.259 ± 0.00401 E-score.
For ATATCCAA the value was 0.407 ± 0.00723 E-score; for ATTATTTC, 0.219 ± 0.0605 E-score; for AAATCCCG, 0.435 ± 0.00616 E-score.
On to AGATATCG, for which the binding signal was found to be 0.462 ± 0.00283 E-score.
On to AATCTCCT, for which the binding signal stood at 0.4008 ± 0.00273 E-score.
Regarding ATATCTCC, the binding signal is 0.388 ± 0.0404 E-score.
As to AATATACA, the binding signal was determined as 0.21 ± 0.00993 E-score.
For AAGATCTT the value was 0.399 ± 0.0153 E-score; for ATTGTGCG, 0.2 ± 0.0823 E-score; for ATATCGGA, 0.369 ± 0.015 E-score.
With ATTCTGTC, the binding signal came to 0.335 ± 0.0209 E-score.
Take AATCCATA: the binding signal amounted to 0.3787 ± 0.000904 E-score.
For ATTCCCTG the value was 0.323 ± 0.0549 E-score; for ATTCTTTA, 0.258 ± 0.0767 E-score; for AAATTTAT, 0.22 ± 0.0544 E-score.
For ATCCGGCA the value was 0.253 ± 0.0503 E-score; for ATTTTTAA, 0.221 ± 0.0275 E-score; for AGATTCAT, 0.24 ± 0.0201 E-score.
Regarding AGATCGTG, the binding signal was 0.339 ± 0.0193 E-score.
Regarding AACAGATC, the binding signal is 0.305 ± 0.0266 E-score.
In the case of ATACAAAA, the binding signal worked out at 0.251 ± 0.0113 E-score.
For ATCGCGTG the value was 0.304 ± 0.0178 E-score; for AAATTCTC, 0.283 ± 0.0053 E-score.
Regarding ACAGATAC, the binding signal came to 0.276 ± 0.00718 E-score.
Regarding AAAAATCA, the binding signal worked out at 0.336 ± 0.0224 E-score.
On to AGATTATA, for which the binding signal turned out to be 0.31 ± 0.0066 E-score.
With ATCTTTTG, the binding signal came to 0.24 ± 0.0872 E-score.
Consider ATCCTGAG, for which the binding signal came to 0.23 ± 0.00887 E-score.
For AAATATCG, the binding signal came to 0.375 ± 0.0121 E-score.
With AGGCAATC, the binding signal worked out at 0.417 ± 0.0072 E-score.
Under AATCCTCG stands 0.345 ± 0.0473 E-score.
As to AATCCTTC, the binding signal came out at 0.265 ± 0.077 E-score.
Regarding AAAATCCG, the binding signal was 0.446 ± 0.00893 E-score.
Take AATCGTGG: the binding signal is 0.286 ± 0.072 E-score.
Turning to ACGCGATC, the binding signal stood at 0.437 ± 0.0114 E-score.
As to ACATAATC, the binding signal was 0.327 ± 0.0217 E-score.
For AAATTTCA the value was 0.229 ± 0.0474 E-score.
Take AATCCCTG: the binding signal was found to be 0.283 ± 0.0408 E-score.
AAATTACA: the binding signal came to 0.281 ± 0.0554 E-score.
For ATATCCTG, the binding signal came out at 0.373 ± 0.0434 E-score.
ATCTTAAT: the binding signal turned out to be 0.321 ± 0.00718 E-score.
With AATCAATC, the binding signal was determined as 0.25188 ± 0.000161 E-score.
As to AATCTTCT, the binding signal amounted to 0.41 ± 0.0267 E-score.
ATATGAGA: the binding signal is 0.231 ± 0.0943 E-score.
Under CAAATTAC stands 0.275 ± 0.0131 E-score.
For AATATACG, the binding signal was found to be 0.253 ± 0.0484 E-score.
Take AGCTAGAT: the binding signal worked out at 0.216 ± 0.00676 E-score.
AATATATA: the binding signal turned out to be 0.27 ± 0.0135 E-score.
As to ATGATTGC, the binding signal stood at 0.33 ± 0.019 E-score.
As for AGATTCCC, the binding signal came to 0.493 ± 0.00512 E-score.
Take ATATCACA: the binding signal was 0.369 ± 0.031 E-score.
As for AATGAGAT, the binding signal was found to be 0.312 ± 0.0605 E-score.
For the sequence ATACAGAT, the binding signal was 0.232 ± 0.0349 E-score.
For the sequence AGTGATTC, the binding signal was found to be 0.282 ± 0.0766 E-score.
As to AAATATGG, the binding signal came to 0.272 ± 0.0577 E-score.

These data come from paper PMC5836133, “The intracellular immune receptor Rx1 regulates the DNA-binding activity of a Golden2-like transcription factor”.
